PubChem BioAssay (Tox21)
Inconclusive results are not listed. Activity calls are given as the source filed them. Unless noted, calls follow the shape of the dose curve; as a rule, active = well fitted curve in the direction sought with a large enough effect in the repeat runs; inconclusive = weak or mixed curves; inactive = no such curve, though single readings can be large; an effect the other way counts as inactive or inconclusive.

Tests used:
[1] = qHTS assay for small molecule agonists of the p53 signaling pathway (AID 651631; calls by dose curve; also: nearly all actives have a fitted effect of over 15% in size)
Outline: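 Beta-lactamase reporter activity under p53 response elements was quantified in HCT-116 cells by FRET fluorescence, following 16 h incubation with test compounds at 37 °C and 2 h substrate development at room temperature.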

[2] = qHTS assay for small molecules that induce genotoxicity in human embryonic kidney cells expressing luciferase-tagged ATAD5 (AID 651632); also: nearly all actives have a fitted effect of over 15% in size
Outline: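 Test compounds were delivered by pin tool onto HEK293T reporter cells (2,000/well) expressing ATAD5 fused to luciferase. After 16 hr at 37C, 5% CO2, Amplite was added for 30 min at room temperature and luminescence was measured.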

[3] = qHTS assay for small molecules that induce genotoxicity in human embryonic kidney cells expressing luciferase-tagged ATAD5 - cell viability (AID 651634; calls by dose curve; also: nearly all actives have a fitted effect of over 25% in size)
Outline: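 Quantitative high-throughput format. HEK293T cells expressing ATAD5 fused to luciferase were plated at 2,000 cells/well and treated 15.5 hr with compound versus DMSO. Viability was determined by fluorescent live-cell protease substrate, 30 min at 37C.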

[4] = qHTS assay for small molecule disruptors of the mitochondrial membrane potential - cell viability (AID 720634; calls by dose curve;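 also: human HepG2 liver cancer cells; series mostly up to about 83 µM; nearly all actives have a fitted effect of over 20% in size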)
Outline: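 Same-well counter-screen: following the MMP dye addition, CellTiter-Glo was added to 1 hr compound-treated HepG2 cells and luminescence read after 30 min at room temperature.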

[5] = qHTS assay for small molecule disruptors of the mitochondrial membrane potential (AID 720635)
Outline: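 HepG2 cells exposed to compound 1 hr at 37C, then Mito-MPS dye 30 min. Ratio read of aggregate (540/590 nm) versus monomer (490/535 nm) fluorescence.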

[6] = qHTS assay to test for compound auto fluorescence at 590 nm (red) in HepG2 cells (AID 720674)
Outline: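 Seeding: 2,000 HepG2 cells/well, MEM/10% FBS, overnight 37 C. Dosing: compound vs DMSO. Incubation: 1 hr, 37 C, 5% CO2. Read: fluorescence 540 ex/590 em, Rose Bengal sodium as red reference.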

[7] = qHTS assay to test for compound auto fluorescence at 535 nm (green) in HepG2 cells (AID 720675)
[8] = qHTS assay to test for compound auto fluorescence at 460 nm (blue) in HEK293 cells (AID 720678)
Outline: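 Measured: blue fluorescence (Ex 405/Em 460 nm) of compound-treated HEK293 cells, incubated overnight at 37C with 5% CO2 and scaled to triamterene equivalents.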

[9] = qHTS assay to test for compound auto fluorescence at 590 nm (red) in HEK293 cells (AID 720679)
Outline: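 Using HEK293 cells at 2,000 per well, the screen added 23 nL of each compound after cell attachment and incubated overnight (37C, 5% CO2). The plate reader then captured red-label fluorescence, Ex/Em 540/590nm.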

[10] = qHTS assay to test for compound auto fluorescence at 535 nm (green) in HEK293 cells (AID 720680)
[11] = qHTS assay to test for compound auto fluorescence at 460 nm (blue) in HEK293 cell free culture (AID 720681)
Outline: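 Compounds were added to cell-free DMEM with 10% FBS and fluorescence read directly. The blue channel used 405 nm excitation and 460 nm emission, with triamterene as the reference fluorophore.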

[12] = qHTS assay to test for compound auto fluorescence at 535 nm (green) in HEK293 cell free culture (AID 720682)
Outline: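 Each library compound, or DMSO control, is added by pintool to medium alone, comprising DMEM and 10% FBS. Emission at 535 nm following 485 nm excitation is quantified against fluorescein.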

[13] = qHTS assay to test for compound auto fluorescence at 590 nm (red) in HepG2 cell free culture (AID 720684)
Outline: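 Rose Bengal sodium served as the reference for red signal. Test compounds were dispensed into serum-containing MEM (10% FBS) without cells, and plates were read at 540/590 nm.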

[14] = qHTS assay to test for compound auto fluorescence at 460 nm (blue) in HepG2 cell free culture (AID 720685)
Outline: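 Cell-free plates of MEM plus 10% FBS received 23 nL compound or DMSO vehicle; blue-channel (405/460 nm) intensity scored against triamterene as reference fluorophore.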

[15] = qHTS assay to test for compound auto fluorescence at 535 nm (green) in HepG2 cell free culture (AID 720686)
[16] = qHTS assay to test for compound auto fluorescence at 460 nm (blue) in HepG2 cells (AID 720687)
Outline: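 HepG2 cells in MEM with 10% FBS, attached overnight at 37 C, were exposed to compound or DMSO for 1 hr at 37 C, 5% CO2. Blue fluorescence was read at 405/460 nm, with triamterene as reference fluorophore.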

[17] = qHTS assay to test for compound auto fluorescence at 590 nm (red) in HEK293 cell free culture (AID 720683)
Outline: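 Cell-free wells of DMEM with 10% FBS received compound, and intrinsic fluorescence was read at excitation/emission 540/590 nm. Values expressed as equivalence to Rose Bengal sodium.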

[18] = biological target: Glucocorticoid receptor (Homo sapiens) (UniProt P04150); experiment: qHTS assay to identify small molecule agonists of the glucocorticoid receptor (GR) signaling pathway (AID 720691; active = well fitted activation curve with a large enough effect in the signal ratio in the repeat runs, not every such curve was filed as active; the % refers to the signal ratio)
Glucocorticoid receptor (Homo sapiens), sequence (P04150 whole entry, looked up): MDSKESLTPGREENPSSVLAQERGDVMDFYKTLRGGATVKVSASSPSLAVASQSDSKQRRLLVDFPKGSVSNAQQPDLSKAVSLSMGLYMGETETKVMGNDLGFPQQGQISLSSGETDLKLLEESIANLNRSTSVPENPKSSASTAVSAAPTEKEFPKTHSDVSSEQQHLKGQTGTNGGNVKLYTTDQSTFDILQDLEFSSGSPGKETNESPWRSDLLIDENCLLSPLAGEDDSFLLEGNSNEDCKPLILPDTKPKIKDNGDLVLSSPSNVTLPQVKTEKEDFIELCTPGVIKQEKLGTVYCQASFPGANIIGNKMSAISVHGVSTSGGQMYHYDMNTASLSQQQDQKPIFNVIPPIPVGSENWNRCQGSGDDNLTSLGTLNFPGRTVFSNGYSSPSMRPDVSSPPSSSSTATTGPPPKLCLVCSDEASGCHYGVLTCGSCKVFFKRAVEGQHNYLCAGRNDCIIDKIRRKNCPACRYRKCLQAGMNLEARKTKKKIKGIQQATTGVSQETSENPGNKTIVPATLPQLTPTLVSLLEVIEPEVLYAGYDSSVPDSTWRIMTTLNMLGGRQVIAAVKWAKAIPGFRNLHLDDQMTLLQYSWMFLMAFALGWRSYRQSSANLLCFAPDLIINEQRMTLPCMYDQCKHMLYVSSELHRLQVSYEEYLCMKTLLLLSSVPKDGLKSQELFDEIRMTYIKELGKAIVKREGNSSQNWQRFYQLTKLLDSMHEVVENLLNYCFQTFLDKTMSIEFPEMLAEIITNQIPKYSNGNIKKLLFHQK
Outline: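 A HeLa cervical cancer line expressing GR and a glucocorticoid response element-driven beta-lactamase gene is treated with compounds for 18 h; LiveBLAzer B/G FRET substrate is then applied and fluorescence read.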

[19] = biological target: Glucocorticoid receptor (Homo sapiens) (UniProt P04150); experiment: qHTS assay to identify small molecule antagonists of the glucocorticoid receptor (GR) signaling pathway (AID 720692; active = well fitted inhibition curve with a large enough effect in the signal ratio in the repeat runs, not every such curve was filed as active; the % refers to the signal ratio)
Outline: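 GRE-bla HeLa line, dex-stimulated (5 nM final). Compound exposure 18 h, 37 C. Beta-lactamase FRET read after 2 h RT substrate.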

Measured: Potency

CC1(C)[C@@H]2CC[C@]3(C2)[C@@H]1C(=O)CCC3(C)C
not listed: [17] | [18] | [19]
inactive: all other assays above

O=C(O)c1ccccc1-n1cc(C(=O)O)c(=O)c2cc(Nc3c(F)cc(F)cc3Cl)c(Cl)cc21
not listed: [4] | [6]
inactive: all other assays above

CCCOC(C)=O
not listed: [5] | [17] | [19]
inactive: all other assays above

C=CC(O)CCCCC (stereo not drawn)
not listed: [4] | [5] | [12] | [18] | [19]
inactive: all other assays above
